HIF-2a block: inhibitors of HIF-2a | 786-0 RCC cells HIF-2a reporter, luciferase luminescence, overnight | inhibition, % at 18.8 µM | 0.72% of 360,000 active | AID 624352;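 active means inhibition of the luminescence signal of 40% or more relative to plate controls, in a single-dose primary screen at 18.75 µM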
CF NFkB block: cystic fibrosis NF-kB activation inhibition; KKLEB NF-kB-GFP reporter, PAF-induced, GFP fluorescence overnight; inhibition, % at 5 µM; 0.86% of 360,000 active; AID 588850;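 active means at least 50% inhibition at 5 µM, scaled per plate between neutral and stimulator controls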;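 further: PAF is a Pseudomonas aeruginosa culture filtrate used as stimulus; plate controls were PAF-stimulated DMSO wells for no effect and unstimulated DMSO wells for full effect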
TRPM1 prom inh: inhibitors of MITF-driven TRPM1 promoter in melanoma cells | SK-MEL-5 TRPM1 promoter luciferase, 24 h | inhibition, % at 12.5 µM | 0.83% of 330,000 active | AID 488899;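 active means mean inhibition across replicates of 60% or more, whatever share of single replicates reaches that level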
Peg3 promoter: Peg3 promoter activity inhibition; HeLa PEG-Prom luciferase reporter, luminescence, overnight; 1.7% of 360,000 active; inhibition, % at 20 µM;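 active means inhibition of at least 50% at 20 µM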
KKLEB cytotox: counter-screen for CF NF-kB inhibitors: cytotoxicity | KKLEB CF airway cells viability, ATPlite luminescence, overnight; stronger effect = lower value; cells stimulated with P. aeruginosa culture filtrate | activity change (cytotoxicity), % at 5 µM | 0.36% of 360,000 active | AID 602141;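 active means corrected activity change at or below -50% at 5 µM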
Shn3 3UTR inh: inhibitors of Schnurri-3 3'UTR reporter in osteoblasts; inhibition, % at 12.5 µM; Clone20 osteoblast Shn3 3'UTR firefly luciferase, 24 h; 0.52% of 360,000 active;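 active means mean inhibition of at least 75% with every replicate also reaching 75%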;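 further: 0% = median of neutral control wells and 100% = pilot-screen positive control compound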
Mdm2-MdmX confirm: confirmation of inhibitors of human Mdm2/MdmX interaction, set 2 | SaOS-2 split-luciferase Mdm2/MdmX complementation, luminescence | 99% of 740 active | shares compounds with HIF-2a block | inhibition, % at 8 µM;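 active means mean inhibition of the luminescence signal across two replicates at or above 26 percent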
Target sequence (O15151 whole entry, looked up): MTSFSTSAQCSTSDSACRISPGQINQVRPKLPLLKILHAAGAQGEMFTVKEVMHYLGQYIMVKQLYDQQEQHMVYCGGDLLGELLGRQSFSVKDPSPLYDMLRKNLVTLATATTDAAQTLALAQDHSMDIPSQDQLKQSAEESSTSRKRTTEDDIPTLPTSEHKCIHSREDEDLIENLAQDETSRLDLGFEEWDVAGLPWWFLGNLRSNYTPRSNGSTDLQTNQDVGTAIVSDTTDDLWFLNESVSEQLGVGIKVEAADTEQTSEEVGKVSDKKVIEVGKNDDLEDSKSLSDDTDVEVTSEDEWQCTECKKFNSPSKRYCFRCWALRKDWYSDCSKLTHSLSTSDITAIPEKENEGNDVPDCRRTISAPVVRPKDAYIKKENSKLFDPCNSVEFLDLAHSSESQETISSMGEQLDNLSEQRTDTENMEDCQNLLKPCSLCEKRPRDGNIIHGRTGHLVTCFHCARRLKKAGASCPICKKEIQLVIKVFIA
Target sequence (Q00987 whole entry, looked up): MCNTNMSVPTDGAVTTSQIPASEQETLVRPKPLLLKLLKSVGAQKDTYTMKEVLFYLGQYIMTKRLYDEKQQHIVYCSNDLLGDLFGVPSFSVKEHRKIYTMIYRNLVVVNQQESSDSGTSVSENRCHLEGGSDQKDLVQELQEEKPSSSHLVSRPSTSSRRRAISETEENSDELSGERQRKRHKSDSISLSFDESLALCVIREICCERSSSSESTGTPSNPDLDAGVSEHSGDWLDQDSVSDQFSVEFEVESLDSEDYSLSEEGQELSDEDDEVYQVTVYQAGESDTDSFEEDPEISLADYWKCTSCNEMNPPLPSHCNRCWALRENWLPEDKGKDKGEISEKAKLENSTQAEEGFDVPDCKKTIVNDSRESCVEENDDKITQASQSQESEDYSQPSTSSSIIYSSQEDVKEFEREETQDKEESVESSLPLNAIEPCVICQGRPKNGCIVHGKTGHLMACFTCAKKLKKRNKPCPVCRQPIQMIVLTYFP
HIF-2a conf: HIF-2a inhibition, single concentration confirmation. shares compounds with HIF-2a block. 56% of 1,800 active. inhibition, % at 18.8 µM. 786-0 RCC cells, HIF-2a luciferase reporter luminescence, overnight;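 active means mean inhibition across four replicates of at least 40 percent at the single tested concentration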
HIF-1a counter: counter-screen for HIF-2a inhibitors: HIF-1a inhibition in MiaPaCa-2 cells | MiaPaCa-2 HIF-1a luciferase reporter, desferoxamine, overnight | 72% of 1,800 active | shares compounds with HIF-2a block | AID 651589 | inhibition, % at 18.8 µM;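 active means mean inhibition of the reporter signal across four replicates at the single tested dose of 50% or more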
* marks the source's active call; other numbers are inactive results; u = inconclusive; x = no result given. A selection: hits, their analogues and other compounds. The true share with any hit is near 2.8%.

SMILES	HIF-2a block	CF NFkB block	TRPM1 prom inh	Peg3 promoter	KKLEB cytotox	Shn3 3UTR inh	others
COc1ccc(-c2sc3ccccc3c2C#CCCO)cc1	2	24	2	7	-16	-44
O=c1cc(-c2ccccc2)ss1	0	13	0	4	-7	-8
CCNC(=S)Nc1ccc2cn[nH]c2c1	5	-2	17	14	-1	12
Cc1ccc(NC2=C/C(=N\S(=O)(=O)c3cccs3)c3ccccc3C2=O)c(C)c1	71*	96*	105*	111*	-102*	98*	Mdm2-MdmX confirm=101*
COc1ccc(CNC(=O)CSc2nnc(NC(=O)c3ccccc3F)s2)cc1	-149	10	-76	-236	-4	-62
CN(C)C(=O)C#Cc1ccccc1	3	-3	-3	7	-7	3
OCCCNc1cc(-c2ccnc(Nc3cccc(Cl)c3)n2)ccn1	-24	86*	u	103*	11	90*	Mdm2-MdmX confirm=103*
CCN(CC)CCNC(=O)C(Cl)=C1C(Cl)=C(Cl)C(Cl)=C1Cl	67*	-18	13	97*	4	32	HIF-2a conf=31;HIF-1a counter=61*
CCc1c(C2(O)CCCCC2)[nH]c2cnccc12	13	14	7	0	-4	16
COC(=O)c1ccc(/C=C(\C#N)C(=O)NC(C)c2ccccc2)cc1 (stereo not given)	67*	77*	81*	104*	-13	38	HIF-2a conf=48*;HIF-1a counter=105*
O=C(CCCN1C(=O)/C(=C/c2ccco2)SC1=S)Nc1cccc(C(=O)O)c1	14	-7	-11	5	3	5
Cc1ccc(S(=O)(=O)c2ncccc2[N+](=O)[O-])cc1	72*	102*	77*	102*	-65*	96*	Mdm2-MdmX confirm=100*;HIF-2a conf=47*;HIF-1a counter=20
O=C(N/N=C/c1ccc([N+](=O)[O-])o1)C1CCCC1	-10	10	18	-1	6	-3
C#CC(=O)N(c1ccc(OC)c(OC)c1)C(C(=O)NC1CCCC1)c1cccs1 (stereo not given)	87*	101*	96*	103*	-100*	87*	Mdm2-MdmX confirm=102*;HIF-2a conf=100*;HIF-1a counter=105*
COc1ccc(/C=C2/SC(=S)N(CCCC(=O)Nc3ccc(O)cc3)C2=O)cc1	31	-17	21	-121	2	7	Mdm2-MdmX confirm=102*
O=C(N[C@@H]1C/C=C\C[C@@H](CC(=O)N(CCO)Cc2ccccc2)C(=O)NCCOC1=O)OCC1c2ccccc2-c2ccccc21	10	5	3	1	2	30
COc1ccc(C2C(Oc3ccccc3)C(=O)N2c2cc(C)ccc2C)cc1OC (stereo not given)	-5	0	-1	17	2	-2
CCC1(C(=O)OC)CCc2c(cc(OC)c3ccccc23)C1=O (stereo not given)	55*	26	7	4	-6	-1	HIF-2a conf=-2;HIF-1a counter=-20
Oc1c(Br)cc(Cl)cc1C=Nc1ccc(N2CCOCC2)cc1	9	30	5	9	9	-21
O=C(/C=C/c1ccc(O)c(O)c1)OC(Cc1ccc(O)c(O)c1)C(=O)O (stereo not given)	8	29	x	5	-15	16
COc1ccc(CCNC(=O)c2ccc3c(=O)n4c(nc3c2)CCC4)cc1OC	-7	18	-3	-2	-19	-2
c1ccc2c(c1)ccc1[nH]c3c(c12)CCCC3	-97	-46	-2	-40	-2	-10
CC(=O)N1N=C(c2ccco2)CC1c1ccco1 (stereo not given)	22	-2	5	19	1	-15
Oc1cc(-c2ccc(N3CCCCC3)nc2)cc2cccnc12	-83	-10	-12	-123	-2	u	Mdm2-MdmX confirm=99*
